Source: PubChem BioAssay (NCATS)
Records with an inconclusive call do not appear. Unless noted, calls come from the whole dose curve; as a rule, active = well fitted curve in either direction with a large enough effect (not every such curve was filed as active); inconclusive = small, poorly fitted or top-dose-only effect, or another doubt; inactive = flat fitted curve, though single readings scatter.

What was measured:
[1] = AP1 Signaling Pathway (AID 357); details: ME-180 AP-1-bla reporter, EGF-induced, beta-lactamase ratio, 5 h; at 17.2 µM (top of the series) unless noted;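 note: ME-180 reporter cells stimulated with EGF at its EC50 level; % is set by controls: 0 for no effect and ±100 for the full control effect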
Outline: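 Read-out was the 460nm/530nm emission ratio (excitation 405nm) after CCF4 loading for 2.5 hours at room temperature. Cells carried an AP-1-driven beta-lactamase reporter, were stimulated with EC50 EGF plus compound for 5 hours, and AC50 values came from titrations.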

[2] = NFAT Signaling Pathway (AID 444); details: Jurkat NFAT-bla M1, carbachol, beta-lactamase ratio, 5 h; at 17.2 µM (top of the series) unless noted;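 note: carbachol stimulus at about its EC50 of 1 µM final; % is set by controls: 0 for no effect and ±100 for the full control effect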
Outline: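 Read-out: CCF4 FRET ratio (460 nm/530 nm) after 1 h RT dye loading, used for %activity and AC50 from titration series. Cells: Jurkat NFAT-β-lactamase/M1 line, treated with compound plus 1 uM carbachol for 5 h, 37 °C.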

[3] = Stat Signaling Pathway (AID 446); details: ME-180 (cervical carcinoma) SIE beta-lactamase reporter, IL-6 stimulated, 5 h; at 17.2 µM (top of the series) unless noted;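 note: ME-180 cervical cancer cells given 40 pM IL-6 alongside compound; SIE-controlled beta-lactamase reporter measured as 460/530 nm FRET emission ratio; % is set by controls: 0 for no effect and ±100 for the full control effect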
Outline: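 Emission at 460 and 530 nm (excitation 405 nm) reports SIE-controlled beta-lactamase in ME-180 cells. Cells received compound with 40 pM IL-6 for 5 hrs at 37 C; data scaled between 300 pM IL-6 and 125 nM JAK-inhibitor controls.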

[4] = target: Glucocorticoid receptor (Homo sapiens) (UniProt P04150); experiment: GR-GFP Redistribution (AID 450;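 active = compounds whose dose series gives a full or clear partial fitted curve of increased nuclear translocation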; note: potency is the fitted concentration of half-maximal effect)
Sequence of Glucocorticoid receptor (Homo sapiens) (P04150 whole entry, looked up): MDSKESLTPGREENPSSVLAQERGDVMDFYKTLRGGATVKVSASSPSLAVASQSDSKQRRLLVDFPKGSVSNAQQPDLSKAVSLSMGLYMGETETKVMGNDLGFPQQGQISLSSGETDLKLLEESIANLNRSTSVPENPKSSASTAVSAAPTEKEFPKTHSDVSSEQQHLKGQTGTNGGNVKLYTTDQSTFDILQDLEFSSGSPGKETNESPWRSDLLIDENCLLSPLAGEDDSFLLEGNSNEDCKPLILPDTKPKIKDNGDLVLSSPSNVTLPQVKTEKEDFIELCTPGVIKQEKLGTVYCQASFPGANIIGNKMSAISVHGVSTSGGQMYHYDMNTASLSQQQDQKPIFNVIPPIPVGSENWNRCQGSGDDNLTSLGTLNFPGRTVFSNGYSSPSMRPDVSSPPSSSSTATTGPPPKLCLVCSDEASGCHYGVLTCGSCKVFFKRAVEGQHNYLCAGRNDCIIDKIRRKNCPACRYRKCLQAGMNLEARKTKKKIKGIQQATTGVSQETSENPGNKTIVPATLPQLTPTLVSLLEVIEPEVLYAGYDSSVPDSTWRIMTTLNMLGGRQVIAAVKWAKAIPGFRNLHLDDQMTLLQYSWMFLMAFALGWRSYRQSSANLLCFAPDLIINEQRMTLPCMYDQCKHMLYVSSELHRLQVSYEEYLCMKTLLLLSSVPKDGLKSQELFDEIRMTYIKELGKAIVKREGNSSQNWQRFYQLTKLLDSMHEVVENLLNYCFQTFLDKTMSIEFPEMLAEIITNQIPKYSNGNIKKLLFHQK

CCOc1ccc(C2/C(=C(/O)c3ccc(F)cc3)C(=O)C(=O)N2CCCN(C)C)cc1 (centres undefined)
inactive: activity change, negative = inhibition [1] 10.1% | activity change, negative = inhibition [2] 5.42% | activity, negative = inhibition [3] 6.85% | Potency [4] > 20.6 µM

c1ccc(Cc2nn[nH]n2)cc1
inactive: activity change, negative = inhibition [1] 7.13% | activity change, negative = inhibition [2] -3.11% | activity, negative = inhibition [3] 8.05% | Potency [4] > 20.6 µM

N#Cc1c(N2CCOCC2)nc(-c2ccco2)c2c1CCCC2
inactive: activity change, negative = inhibition [1] 2.51% | activity change, negative = inhibition [2] 4.52% | activity, negative = inhibition [3] 4.59% | Potency [4] > 20.6 µM

CCCSc1nc(C)c(CC(=O)OCC)c(=O)[nH]1
inactive: activity change, negative = inhibition [1] -4.57% | activity change, negative = inhibition [2] -4.22% | activity, negative = inhibition [3] -2.57% | Potency [4] > 20.6 µM

CCOc1cccc(-c2nnc3sc(-c4ccc(C)cc4)nn23)c1
inactive: activity change, negative = inhibition [1] 18.5% | activity change, negative = inhibition [2] -19.6% | activity, negative = inhibition [3] 24.1% | Potency [4] > 20.6 µM

CCN(CC)C(=O)CSC1=C(C#N)C(c2ccco2)C(C(=O)OCCOC)=C(C)N1 (centres undefined)
inactive: activity change, negative = inhibition [1] -10.6% | activity change, negative = inhibition [2] -0.498% | activity, negative = inhibition [3] 2.75% | Potency [4] > 20.6 µM

COc1cccc(Cn2c(NCC(C)C)nc3c2c(=O)n(C)c(=O)n3C)c1
inactive: activity change, negative = inhibition [1] 15.5% | activity change, negative = inhibition [2] -1.36% | activity, negative = inhibition [3] -6% | Potency [4] > 20.6 µM

CCOc1ccc(NC(=O)CSC2=C(C#N)C(c3ccc4c(c3)OCO4)CC(=O)N2)cc1 (centres undefined)
inactive: activity change, negative = inhibition [1] -17.2% | activity change, negative = inhibition [2] -5.95% | activity, negative = inhibition [3] -3.62% | Potency [4] > 20.6 µM

CCc1ccc2c(c1)C(C)=CC(C)(C)N2
inactive: activity change, negative = inhibition [1] 1.34% | activity change, negative = inhibition [2] 7.21% | activity, negative = inhibition [3] -8.11% | Potency [4] > 20.6 µM

COc1cc(C2C(C(=O)c3sc(C)nc3C)=C(O)C(=O)N2CCN(C)C)cc(OC)c1OC (centres undefined)
inactive: activity change, negative = inhibition [1] -0.396% | activity change, negative = inhibition [2] 1.9% | activity, negative = inhibition [3] 8.27% | Potency [4] > 20.6 µM

CC(=O)c1cccc(N=C2NC(=O)C(CO)(CO)S2)c1
inactive: activity change, negative = inhibition [1] 3.54% | activity change, negative = inhibition [2] -3.93% | activity, negative = inhibition [3] 4.42% | Potency [4] > 20.6 µM

Nc1nc(NC(=O)c2cccs2)nn1-c1ccccc1
inactive: activity change, negative = inhibition [1] 4.21% | activity change, negative = inhibition [2] 7.64% | activity, negative = inhibition [3] -0.835% | Potency [4] > 20.6 µM

COc1ccc(C2=Nn3c(nnc3-c3cccnc3)SC2)cc1OC
inactive: activity change, negative = inhibition [1] -11.2% | activity change, negative = inhibition [2] -23% | activity, negative = inhibition [3] -17.6% | Potency [4] > 20.6 µM

O=C(C1=C(O)C(=O)N(CCCN2CCOCC2)C1c1ccccn1)c1cccs1 (centres undefined)
inactive: activity change, negative = inhibition [1] -0.154% | activity change, negative = inhibition [2] -1.18% | activity, negative = inhibition [3] -0.582% | Potency [4] > 20.6 µM

O=C(CN1C2=NCCN2c2ccccc21)N1CCOCC1
inactive: activity change, negative = inhibition [1] 5.86% | activity change, negative = inhibition [2] -2.85% | activity, negative = inhibition [3] 8.05% | Potency [4] > 20.6 µM

CCOC(=O)c1ccc(NC(=O)COc2ccccc2OC)cc1
inactive: activity change, negative = inhibition [1] -16.3% | activity change, negative = inhibition [2] 0.388% | activity, negative = inhibition [3] 2.17% | Potency [4] > 20.6 µM

CC12CCC(C(=O)N(CCC#N)CCC#N)(CC1=O)C2(C)C (centres undefined)
inactive: activity change, negative = inhibition [1] 10.6% | activity change, negative = inhibition [2] 18.9% | activity, negative = inhibition [3] 6.43% | Potency [4] > 20.6 µM

CCOC(=O)CC(=O)CSc1nc2c(cc1C#N)CCCCCC2
inactive: activity change, negative = inhibition [1] -15.8% | activity change, negative = inhibition [2] 2.93% | activity, negative = inhibition [3] -11.8% | Potency [4] > 20.6 µM

C=CCn1c(SCC(=O)c2ccccc2)nnc1-c1ccc2c(c1)OCO2
inactive: activity change, negative = inhibition [1] -7.81% | activity change, negative = inhibition [2] 16.5% | activity, negative = inhibition [3] -9.25% | Potency [4] > 20.6 µM

CCC(NC(=O)NC1=NCCS1)(C(F)(F)F)C(F)(F)F
inactive: activity change, negative = inhibition [1] 8.03% | activity change, negative = inhibition [2] -10% | activity, negative = inhibition [3] 15.4% | Potency [4] > 20.6 µM

CCc1ccccc1NC(=O)CSC1=C(C#N)C(c2ccc(O)c(OC)c2)C2=C(CCCC2=O)N1 (centres undefined)
inactive: activity change, negative = inhibition [1] -4.47% | activity change, negative = inhibition [2] 2.67% | activity, negative = inhibition [3] -5.76% | Potency [4] > 20.6 µM

O=C(Oc1ccccc1N1C(=O)CCC1=O)c1ccco1
inactive: activity change, negative = inhibition [1] 11.4% | activity change, negative = inhibition [2] 8.69% | activity, negative = inhibition [3] 1.19% | Potency [4] > 20.6 µM

C=CCn1cnc2c(c1=O)c1nc3ccccc3nc1n2-c1ccc(Cl)cc1
inactive: activity change, negative = inhibition [1] 8.09% | activity change, negative = inhibition [2] -0.571% | activity, negative = inhibition [3] -1.17% | Potency [4] > 20.6 µM

CCOC(=O)c1c(NC(=O)CN2CCOCC2)sc2c1CC(C)(C)OC2
inactive: activity change, negative = inhibition [1] -15.6% | activity change, negative = inhibition [2] 12.7% | activity, negative = inhibition [3] -6.32% | Potency [4] > 20.6 µM

OCCCc1nc2ccccc2n1CCc1ccccc1
inactive: activity change, negative = inhibition [1] 6.55% | activity change, negative = inhibition [2] -7.48% | activity, negative = inhibition [3] -0.378% | Potency [4] > 20.6 µM

Cc1ccc(N(CC(O)CN2CCCC2)S(=O)(=O)c2ccc(C)cc2)cc1 (centres undefined)
inactive: activity change, negative = inhibition [1] 0.0608% | activity change, negative = inhibition [2] -19.4% | activity, negative = inhibition [3] 11.3% | Potency [4] > 20.6 µM
